# In PubChem BioAssay (EPA / NIEHS):
# Results filed as inconclusive are left out. Active and inactive are the calls of the source. Rule for the calls, unless noted: active = hit-call score of the fitted dose curve at least 0.9, where 1 is the maximum; inconclusive = response in the unintended direction; inactive = score below 0.9.
# Columns and labels:
# [1] = BSK_3C_VCAM1: BioMAP Diversity Plus: 3C Assay for Vascular cell adhesion molecule 1 (VCAM1) Biomarker Activity (AID 2282999; active = hit-call score of the fitted dose curve at least 0.9, where 1 is the maximum; inactive = score below 0.9); conditions: BioMAP 3C HUVEC, VCAM1 ELISA, cytokine-stimulated; actives raise or lower the signal
# Procedure, shortened: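 Activity fitted in both directions relative to DMSO, with ELISA measurement of the surface marker on primary HUVEC (3C) at 24 h post-treatment; parallel SRB staining (0.1% SRB, TCA-fixed, 560 nm) flagged overt cytotoxicity.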
# [2] = BSK_4H_Eotaxin3: BioMAP Diversity Plus: 4H Assay for Eotaxin 3 Biomarker Activity (AID 2283000; active = hit-call score of the fitted dose curve at least 0.9, where 1 is the maximum; inactive = score below 0.9;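 note: CCL26 protein level quantified by ELISA in parallel with SRB cytotoxicity check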); conditions: primary human endothelial cells (HUVEC); actives raise or lower the signal
# Procedure, shortened: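 Human umbilical vein endothelial cells (BSK_4H system) dosed with test chemical; Eotaxin-3 (CCL26) measured by ELISA 24 h after dosing. Bidirectional curve fitting relative to DMSO negative control as baseline.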
# [3] = read-out: Intercellular Adhesion Molecule 1 (ICAM1), ICAM1 (gene 3383); test: BSK_3C_ICAM1: BioMAP Diversity Plus: 3C Assay for Intercellular Adhesion Molecule 1 (ICAM1) Biomarker Activity (AID 2283003; active = hit-call score of the fitted dose curve at least 0.9, where 1 is the maximum; inactive = score below 0.9); conditions: primary human endothelial cells (HUVEC); actives raise or lower the signal
# Procedure, shortened: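 Using DMSO as baseline, bidirectional curve fitting was applied to ICAM-1 ELISA signals from HUVEC in the 3C system, measured 24 h after compound addition.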
# [4] = BSK_3C_Proliferation: Cell Proliferation Assessment in the BioMAP Diversity Plus: 3C Assay (AID 2283006; active = hit-call score of the fitted dose curve at least 0.9, where 1 is the maximum; inactive = score below 0.9); conditions: primary human endothelial cells (HUVEC)
# Procedure, shortened: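 Measured here: sulforhodamine B (0.1%) staining of TCA-fixed sub-confluent umbilical vein endothelial cultures 48 h post-dosing, absorbance 560 nm. DMSO served as negative control and baseline; both signal gain and loss were modelled.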
# [5] = target: Nuclear receptor subfamily 1 group I member 2 (Homo sapiens) (UniProt O75469); test: ATG_PXR_TRANS: Attagene TRANS-FACTORIAL HepG2 Assay for human Pregnane X Receptor (PXR) (AID 2283008)
# Procedure, shortened: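 Transient HepG2 transfectants carrying multiplexed reporter transcription units; PXR activity read through a Gal4 chimera. 24 h exposure. RT-PCR/CE fluorescence; upward curve fit referenced to DMSO.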
# [6] = target: human RAR-related Orphan Receptor gamma (RORg), RORC (gene 6097) (UniProt P51449); test: ATG_RORg_TRANS: Attagene TRANS-FACTORIAL HepG2 Assay for human RAR-related Orphan Receptor gamma (RORg) (AID 2283011)
# Procedure, shortened: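 Reporter transcripts from a transfected RORg-GAL4 chimera in HepG2 cells were quantified 24 h after dosing by RT-PCR, 6-FAM labelling, HpaI digestion and capillary electrophoresis; increases over DMSO baseline were fitted.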
# [7] = target: Retinoic acid receptor RXR-alpha (Homo sapiens) (UniProt P19793); test: ATG_RXRa_TRANS: Attagene TRANS-FACTORIAL HepG2 Assay for human Retinoid X Receptor alpha (RXRa) (AID 2283012)
# Procedure, shortened: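 Chimeric NR-GAL4 trans-activation in HepG2, 24 h treatment; reporter transcripts quantified by fluorescence on capillary electrophoresis, analysed for upward change from DMSO.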
# [8] = target: human Retinoid X Receptor beta (RXRb), RXRB (gene 6257) (UniProt P28702); test: ATG_RXRb_TRANS: Attagene TRANS-FACTORIAL HepG2 Assay for human Retinoid X Receptor beta (RXRb) (AID 2283013)
# Procedure, shortened: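 After a 24 h incubation with test chemical, transfected HepG2 cells carrying NR-Gal4 fusions and GAL4-UAS reporter transcription units yield RNA whose reporter cDNA is FAM-labelled, HpaI-cut and sized by capillary electrophoresis; increases over DMSO are scored.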
# [9] = read-out: E-selectin (Homo sapiens) (UniProt P16581); test: BSK_3C_Eselectin: BioMAP Diversity Plus: 3C Assay for Eselectin Biomarker Activity (AID 2283015; active = hit-call score of the fitted dose curve at least 0.9, where 1 is the maximum; inactive = score below 0.9;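 note: cell surface E-selectin protein quantified by ELISA 24 h after dosing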); conditions: primary human endothelial cells (HUVEC); actives raise or lower the signal
# Procedure, shortened: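 E-selectin ELISA readout, fitted bidirectionally relative to DMSO, taken 24 h post-dosing in HUVEC cultures of the 3C system. Overt cytotoxicity tracked with sulforhodamine B staining of parallel wells.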
# [10] = read-out: Interleukin-1 alpha (IL1a), IL1A (gene 3552); test: BSK_BE3C_IL1a: BioMAP Diversity Plus: BE3C Assay for Interleukin-1 alpha (IL1a) Biomarker Activity (AID 2283016; active = hit-call score of the fitted dose curve at least 0.9, where 1 is the maximum; inactive = score below 0.9); conditions: primary human bronchial epithelial cells; actives raise or lower the signal
# Procedure, shortened: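 Measured in human lung primary bronchial epithelial cells: IL-1a by ELISA at 24 h after dosing, with bidirectional fitting against DMSO.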
# [11] = read-out: Monocyte Chemoattractant Protein-1 (MCP1), CCL2 (gene 6347); test: BSK_3C_MCP1: BioMAP Diversity Plus: 3C Assay for Monocyte Chemoattractant Protein-1 (MCP1) Biomarker Activity (AID 2283017; active = hit-call score of the fitted dose curve at least 0.9, where 1 is the maximum; inactive = score below 0.9); conditions: primary human endothelial cells (HUVEC); actives raise or lower the signal
# Procedure, shortened: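 MCP-1 was measured by ELISA 24 h after dosing in primary HUVEC 3C cultures and fitted in both directions relative to DMSO; cytotoxicity was checked by SRB total-protein staining in parallel wells.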
# [12] = read-out: Human Leukocyte Antigen - DR isotype (HLADR), HLA-DRA (gene 3122); test: BSK_3C_HLADR: BioMAP Diversity Plus: 3C Assay for Human Leukocyte Antigen - DR isotype (HLADR) Biomarker Activity (AID 2283019; active = hit-call score of the fitted dose curve at least 0.9, where 1 is the maximum; inactive = score below 0.9;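 note: ELISA of cell-surface HLA-DR on HUVEC 24 h after dosing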); conditions: primary human endothelial cells (HUVEC); actives raise or lower the signal
# Procedure, shortened: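 Bidirectional fitting against DMSO was applied to the HLA-DR ELISA signal from human umbilical vein endothelial cells, 24 h post-dose. Cytotoxicity came from parallel SRB total-protein staining; 3C proliferation was counted by SRB at 48 h.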
# [13] = target: human Peroxisome Proliferator-activated Receptor alpha (PPARa), PPARA (gene 5465) (UniProt Q07869); test: ATG_PPARa_TRANS: Attagene TRANS-FACTORIAL HepG2 Assay for human Peroxisome Proliferator-activated Receptor alpha (PPARa) (AID 2283001)
# Procedure, shortened: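 Transfected HepG2 cells treated with test chemical for 24 h. RNA isolated, reverse-transcribed with oligo(dT), PCR-amplified, FAM-labelled and HpaI-digested. Fragments sized by capillary electrophoresis; gain-of-signal fit relative to DMSO.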
# [14] = target: human Peroxisome Proliferator-activated Receptor delta (PPARd), PPARD (gene 5467) (UniProt Q03181); test: ATG_PPARd_TRANS: Attagene TRANS-FACTORIAL HepG2 Assay for human Peroxisome Proliferator-activated Receptor delta (PPARd) (AID 2283002)
# Procedure, shortened: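 Cell-based TRANS reporter: HepG2, transient MRTU transfection, 24 h exposure. Readout = reporter mRNA (RT-PCR/CE, 6-FAM). Gain-of-signal fit vs DMSO control.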
# [15] = target: Peroxisome proliferator-activated receptor gamma (Homo sapiens) (UniProt P37231); test: ATG_PPARg_TRANS: Attagene TRANS-FACTORIAL HepG2 Assay for human Peroxisome Proliferator-activated Receptor-gamma (PPARg) (AID 2283007)
# Procedure, shortened: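 Multiplexed reporter transcription units in HepG2, 24 h dosing, reporter transcripts quantified by fluorescent RT-PCR and capillary electrophoresis. Increase over DMSO scored.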
# [16] = target: human Retinoic Acid Receptor beta (RARb), RARB (gene 5915) (UniProt P10826); test: ATG_RARb_TRANS: Attagene TRANS-FACTORIAL HepG2 Assay for human Retinoic Acid Receptor beta (AID 2283004)
# Procedure, shortened: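 Induction of reporter mRNA from a chimeric RARb-Gal4 construct was measured by RT-PCR, FAM labelling, HpaI digestion and capillary electrophoresis. Measurements followed 24 h compound treatment of transiently transfected human HepG2 liver cells, with DMSO as baseline.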
# [17] = target: human Thyroid Receptor alpha (THRa1), THRA (gene 7067) (UniProt P10827); test: ATG_THRa1_TRANS: Attagene TRANS-FACTORIAL HepG2 Assay for human Thyroid Receptor alpha (THRa1) (AID 2283014)
# Procedure, shortened: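 Transcripts from GAL4-UAS-driven reporters, measured after 24 h compound exposure by RT-PCR plus capillary electrophoresis of 6-FAM-labeled fragments, were fitted for gain of signal relative to DMSO. Cells: transiently transfected HepG2 expressing NR-Gal4 chimeras.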
# [18] = read-out: Monocyte Chemoattractant Protein-1 (MCP1), CCL2 (gene 6347); test: BSK_4H_MCP1: BioMAP Diversity Plus: 4H Assay for Monocyte Chemoattractant Protein-1 (MCP1) Biomarker Activity (AID 2283018; active = hit-call score of the fitted dose curve at least 0.9, where 1 is the maximum; inactive = score below 0.9); conditions: primary human endothelial cells (HUVEC); actives raise or lower the signal
# Procedure, shortened: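 Primary human umbilical vein endothelium is exposed to chemical for 24 h before MCP-1 is assayed by ELISA. Concentration-response fitted bidirectionally relative to DMSO.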
# [19] = target: human Retinoic Acid Receptor gamma (RARg), RARG (gene 5916) (UniProt P13631); test: ATG_RARg_TRANS: Attagene TRANS-FACTORIAL HepG2 Assay for human Retinoic Acid Receptor gamma (RARg) (AID 2283009)
# Procedure, shortened: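 Gain-of-signal relative to DMSO is reported from fluorescent capillary electrophoresis of RT-PCR reporter products. These came from HepG2 cells expressing transfected RARg-GAL4 chimeras with UAS reporters, harvested 24 h after dosing.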
# [20] = target: Retinoic acid receptor alpha (Homo sapiens) (UniProt P10276); test: ATG_RARa_TRANS: Attagene TRANS-FACTORIAL HepG2 Assay for human Retinoic Acid Receptor alpha (RARa) (AID 2283005)
# Procedure, shortened: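 Reporter transcripts, measured by RT-PCR with fluorescent labeling and capillary electrophoresis after 24 h dosing, reflect activity of an exogenous human RARa–GAL4 fusion in transiently transfected HepG2. Fitted for increase relative to DMSO.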
# Chain of Retinoic acid receptor RXR-alpha (Homo sapiens) (P19793 whole entry, looked up, the tested form may be a part): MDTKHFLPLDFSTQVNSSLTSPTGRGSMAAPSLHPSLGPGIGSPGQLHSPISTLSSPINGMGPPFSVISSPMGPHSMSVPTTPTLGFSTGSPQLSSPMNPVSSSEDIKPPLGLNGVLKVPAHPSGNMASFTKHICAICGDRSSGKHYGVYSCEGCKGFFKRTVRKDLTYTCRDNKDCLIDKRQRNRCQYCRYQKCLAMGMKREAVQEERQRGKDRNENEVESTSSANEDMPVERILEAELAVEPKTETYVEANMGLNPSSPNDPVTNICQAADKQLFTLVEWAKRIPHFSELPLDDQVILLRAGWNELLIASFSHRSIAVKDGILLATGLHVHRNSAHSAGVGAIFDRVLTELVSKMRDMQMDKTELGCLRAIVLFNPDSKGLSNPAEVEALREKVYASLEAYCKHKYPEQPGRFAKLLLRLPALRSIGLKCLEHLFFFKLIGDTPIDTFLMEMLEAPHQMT
# Chain of human Peroxisome Proliferator-activated Receptor delta (PPARd), PPARD (gene 5467) (Q03181 whole entry, looked up): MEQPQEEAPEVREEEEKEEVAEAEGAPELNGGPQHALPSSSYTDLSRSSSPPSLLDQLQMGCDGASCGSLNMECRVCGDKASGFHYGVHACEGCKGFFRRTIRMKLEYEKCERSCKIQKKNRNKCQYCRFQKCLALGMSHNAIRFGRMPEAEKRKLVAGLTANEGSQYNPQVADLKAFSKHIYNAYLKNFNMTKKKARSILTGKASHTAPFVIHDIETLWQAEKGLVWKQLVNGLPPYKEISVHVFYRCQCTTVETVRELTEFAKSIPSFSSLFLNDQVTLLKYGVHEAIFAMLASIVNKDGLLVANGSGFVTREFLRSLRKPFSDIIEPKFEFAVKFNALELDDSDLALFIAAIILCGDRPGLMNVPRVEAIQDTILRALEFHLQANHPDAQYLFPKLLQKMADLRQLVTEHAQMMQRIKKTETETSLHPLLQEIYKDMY
# Chain of human Retinoid X Receptor beta (RXRb), RXRB (gene 6257) (P28702 whole entry, looked up, the tested form may be a part): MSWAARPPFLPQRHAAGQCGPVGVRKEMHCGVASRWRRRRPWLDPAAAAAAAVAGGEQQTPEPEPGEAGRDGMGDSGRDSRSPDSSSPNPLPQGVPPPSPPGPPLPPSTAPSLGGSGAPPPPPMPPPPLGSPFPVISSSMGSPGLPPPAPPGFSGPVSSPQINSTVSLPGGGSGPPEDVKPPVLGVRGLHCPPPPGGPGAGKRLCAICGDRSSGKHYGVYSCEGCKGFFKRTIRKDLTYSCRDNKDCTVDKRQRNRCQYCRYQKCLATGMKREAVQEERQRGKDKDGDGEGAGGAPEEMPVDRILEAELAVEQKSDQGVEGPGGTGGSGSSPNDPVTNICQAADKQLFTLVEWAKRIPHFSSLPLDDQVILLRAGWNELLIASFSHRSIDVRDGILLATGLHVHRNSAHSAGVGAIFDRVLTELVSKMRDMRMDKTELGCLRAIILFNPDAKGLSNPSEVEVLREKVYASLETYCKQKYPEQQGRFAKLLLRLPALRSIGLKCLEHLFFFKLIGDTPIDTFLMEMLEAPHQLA
# Chain of Nuclear receptor subfamily 1 group I member 2 (Homo sapiens) (O75469 whole entry, looked up, the tested form may be a part): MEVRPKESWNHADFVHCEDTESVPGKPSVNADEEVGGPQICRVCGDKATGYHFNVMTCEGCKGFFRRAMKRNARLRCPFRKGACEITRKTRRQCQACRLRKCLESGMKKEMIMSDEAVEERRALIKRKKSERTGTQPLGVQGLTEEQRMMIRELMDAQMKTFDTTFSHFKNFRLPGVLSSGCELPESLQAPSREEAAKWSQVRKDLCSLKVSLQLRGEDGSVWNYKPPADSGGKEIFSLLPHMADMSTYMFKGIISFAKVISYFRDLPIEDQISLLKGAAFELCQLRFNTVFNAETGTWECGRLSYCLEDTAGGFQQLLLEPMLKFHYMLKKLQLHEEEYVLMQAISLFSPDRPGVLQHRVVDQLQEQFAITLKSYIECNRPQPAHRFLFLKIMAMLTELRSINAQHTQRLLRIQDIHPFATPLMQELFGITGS
# Chain of human Thyroid Receptor alpha (THRa1), THRA (gene 7067) (P10827 whole entry, looked up, the tested form may be a part): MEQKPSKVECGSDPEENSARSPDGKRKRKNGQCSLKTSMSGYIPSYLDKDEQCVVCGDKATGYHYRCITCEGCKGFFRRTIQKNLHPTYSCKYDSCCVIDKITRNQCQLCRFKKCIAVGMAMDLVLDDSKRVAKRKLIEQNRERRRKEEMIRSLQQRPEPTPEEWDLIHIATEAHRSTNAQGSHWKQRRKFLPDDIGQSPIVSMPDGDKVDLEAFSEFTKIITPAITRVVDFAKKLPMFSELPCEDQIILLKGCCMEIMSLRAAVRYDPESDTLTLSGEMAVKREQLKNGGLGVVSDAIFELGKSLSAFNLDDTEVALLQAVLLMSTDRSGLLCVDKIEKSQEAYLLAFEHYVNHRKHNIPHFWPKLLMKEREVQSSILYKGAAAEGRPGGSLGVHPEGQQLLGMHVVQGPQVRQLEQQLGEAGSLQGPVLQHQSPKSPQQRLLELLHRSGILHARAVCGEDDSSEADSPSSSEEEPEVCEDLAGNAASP
# Chain of human Retinoic Acid Receptor gamma (RARg), RARG (gene 5916) (P13631 whole entry, looked up, the tested form may be a part): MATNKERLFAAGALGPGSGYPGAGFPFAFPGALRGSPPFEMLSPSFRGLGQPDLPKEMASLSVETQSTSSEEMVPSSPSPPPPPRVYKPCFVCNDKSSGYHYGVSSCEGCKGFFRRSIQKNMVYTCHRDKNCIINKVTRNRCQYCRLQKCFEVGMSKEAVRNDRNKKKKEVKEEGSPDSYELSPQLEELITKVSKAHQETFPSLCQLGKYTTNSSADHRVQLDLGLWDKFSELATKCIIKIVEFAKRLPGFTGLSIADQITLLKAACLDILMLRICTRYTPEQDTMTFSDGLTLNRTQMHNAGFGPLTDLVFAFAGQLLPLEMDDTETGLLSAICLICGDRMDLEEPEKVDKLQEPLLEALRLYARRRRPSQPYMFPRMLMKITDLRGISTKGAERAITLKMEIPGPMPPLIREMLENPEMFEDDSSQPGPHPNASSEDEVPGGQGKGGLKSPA
# Chain of human Peroxisome Proliferator-activated Receptor alpha (PPARa), PPARA (gene 5465) (Q07869 whole entry, looked up, the tested form may be a part): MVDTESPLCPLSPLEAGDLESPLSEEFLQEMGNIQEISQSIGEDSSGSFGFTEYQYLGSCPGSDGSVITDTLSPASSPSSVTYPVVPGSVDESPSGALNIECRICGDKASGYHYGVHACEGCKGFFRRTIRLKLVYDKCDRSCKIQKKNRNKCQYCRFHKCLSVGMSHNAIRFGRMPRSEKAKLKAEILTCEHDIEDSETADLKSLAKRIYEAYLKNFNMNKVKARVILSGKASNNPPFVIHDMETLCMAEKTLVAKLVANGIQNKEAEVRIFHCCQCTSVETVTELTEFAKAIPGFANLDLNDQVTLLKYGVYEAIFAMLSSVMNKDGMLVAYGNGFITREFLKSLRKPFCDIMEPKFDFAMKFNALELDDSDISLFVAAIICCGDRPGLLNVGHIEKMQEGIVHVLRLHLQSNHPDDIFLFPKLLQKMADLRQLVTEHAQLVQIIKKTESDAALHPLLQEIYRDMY
# Chain of human Retinoic Acid Receptor beta (RARb), RARB (gene 5915) (P10826 whole entry, looked up, the tested form may be a part): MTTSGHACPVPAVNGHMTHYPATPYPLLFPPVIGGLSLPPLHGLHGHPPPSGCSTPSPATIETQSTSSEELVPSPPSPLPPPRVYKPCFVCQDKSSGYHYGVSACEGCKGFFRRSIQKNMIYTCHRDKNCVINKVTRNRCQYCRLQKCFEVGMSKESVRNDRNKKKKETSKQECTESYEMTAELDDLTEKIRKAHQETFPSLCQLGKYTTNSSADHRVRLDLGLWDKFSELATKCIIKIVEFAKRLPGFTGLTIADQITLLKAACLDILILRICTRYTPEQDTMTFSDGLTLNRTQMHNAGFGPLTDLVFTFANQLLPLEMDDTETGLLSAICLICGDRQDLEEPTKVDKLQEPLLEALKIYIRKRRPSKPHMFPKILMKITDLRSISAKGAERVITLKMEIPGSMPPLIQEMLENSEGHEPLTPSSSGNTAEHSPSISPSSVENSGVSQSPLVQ
# Chain of human RAR-related Orphan Receptor gamma (RORg), RORC (gene 6097) (P51449 whole entry, looked up, the tested form may be a part): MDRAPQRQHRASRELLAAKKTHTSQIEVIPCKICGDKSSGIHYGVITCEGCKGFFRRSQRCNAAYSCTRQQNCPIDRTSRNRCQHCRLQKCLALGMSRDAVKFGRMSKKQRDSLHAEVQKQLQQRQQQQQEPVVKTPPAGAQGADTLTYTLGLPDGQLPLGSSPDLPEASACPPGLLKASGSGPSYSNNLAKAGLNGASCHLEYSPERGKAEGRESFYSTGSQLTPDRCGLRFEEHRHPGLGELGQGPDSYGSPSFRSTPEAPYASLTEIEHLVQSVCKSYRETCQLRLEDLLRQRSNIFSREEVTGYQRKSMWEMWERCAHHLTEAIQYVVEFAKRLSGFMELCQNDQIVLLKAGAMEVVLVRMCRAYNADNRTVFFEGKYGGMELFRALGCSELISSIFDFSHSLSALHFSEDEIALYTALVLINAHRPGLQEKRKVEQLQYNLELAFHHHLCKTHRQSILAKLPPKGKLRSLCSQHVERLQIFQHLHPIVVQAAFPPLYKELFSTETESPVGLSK
# Chain of Retinoic acid receptor alpha (Homo sapiens) (P10276 whole entry, looked up, the tested form may be a part): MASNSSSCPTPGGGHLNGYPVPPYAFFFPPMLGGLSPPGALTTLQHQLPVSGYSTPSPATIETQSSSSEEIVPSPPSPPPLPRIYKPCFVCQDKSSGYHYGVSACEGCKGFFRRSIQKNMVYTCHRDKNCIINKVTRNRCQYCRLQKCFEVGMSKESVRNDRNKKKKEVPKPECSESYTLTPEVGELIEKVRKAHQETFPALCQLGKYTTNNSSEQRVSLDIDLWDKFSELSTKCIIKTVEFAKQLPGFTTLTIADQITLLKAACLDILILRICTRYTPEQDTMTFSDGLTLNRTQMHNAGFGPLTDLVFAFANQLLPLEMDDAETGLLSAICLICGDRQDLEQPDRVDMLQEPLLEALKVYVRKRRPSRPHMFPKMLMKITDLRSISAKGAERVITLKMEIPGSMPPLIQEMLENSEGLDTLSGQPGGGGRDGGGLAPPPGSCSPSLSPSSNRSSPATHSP
smiles,measurement,setting,value
COP(N)(=S)OC,outcome,[1],inactive
same,outcome,[2],inactive
same,outcome,[3],inactive
same,outcome,[4],inactive
same,outcome,[5],inactive
same,outcome,[6],inactive
same,outcome,[7],inactive
same,outcome,[8],inactive
same,outcome,[9],inactive
same,outcome,[10],inactive
same,outcome,[11],inactive
same,outcome,[12],inactive
Cc1cc(C)c(C(=O)P(=O)(c2ccccc2)c2ccccc2)c(C)c1,AC50,[5],0.0576 µM (active)
CCCCOCC1CO1 (centres undefined),outcome,[13],inactive
same,outcome,[14],inactive
same,outcome,[15],inactive
same,outcome,[5],inactive
FC(F)(F)c1ccc(Cl)cc1,outcome,[14],inactive
same,outcome,[16],inactive
same,outcome,[15],inactive
same,outcome,[5],inactive
same,outcome,[7],inactive
O=C(O)CF,outcome,[13],inactive
same,outcome,[6],inactive
same,outcome,[7],inactive
same,outcome,[8],inactive
CCCCc1ccccc1,outcome,[1],inactive
same,outcome,[2],inactive
same,outcome,[3],inactive
same,outcome,[4],inactive
same,outcome,[5],inactive
same,outcome,[7],inactive
same,outcome,[17],inactive
same,outcome,[9],inactive
same,outcome,[10],inactive
same,outcome,[11],inactive
same,outcome,[18],inactive
same,outcome,[12],inactive
O=C(CBr)OCc1ccccc1,outcome,[14],inactive
same,outcome,[15],inactive
same,outcome,[7],inactive
CCN(CC)C1CCCCC1,outcome,[14],inactive
same,outcome,[15],inactive
same,outcome,[5],inactive
same,outcome,[19],inactive
same,outcome,[6],inactive
CCOP(=O)(O)C(N)=O,outcome,[20],inactive
same,outcome,[15],inactive
same,outcome,[5],inactive
same,outcome,[19],inactive
same,outcome,[6],inactive
same,outcome,[8],inactive
same,outcome,[17],inactive
CO/N=C(/C(=O)OC)c1ccccc1COc1ccccc1C,outcome,[14],inactive
same,outcome,[16],inactive
same,outcome,[20],inactive
same,AC50,[5],4.28 µM (active)
same,outcome,[19],inactive
same,outcome,[7],inactive
same,outcome,[8],inactive
same,outcome,[17],inactive
Oc1ccc(I)cc1,outcome,[13],inactive
same,outcome,[14],inactive
same,outcome,[15],inactive
same,outcome,[5],inactive
same,outcome,[7],inactive
same,outcome,[17],inactive
CC1(C)CN=C(NN=C(/C=C/c2ccc(C(F)(F)F)cc2)/C=C/c2ccc(C(F)(F)F)cc2)NC1,outcome,[14],inactive
same,outcome,[20],inactive
same,outcome,[5],inactive
same,outcome,[7],inactive
same,outcome,[17],inactive
C/C(=N\NC(=O)Nc1cc(F)cc(F)c1)c1ncccc1C(=O)O,outcome,[13],inactive
same,outcome,[15],inactive
same,outcome,[5],inactive
same,outcome,[7],inactive
same,outcome,[8],inactive
same,outcome,[17],inactive
CC(C)CBr,outcome,[13],inactive
same,outcome,[14],inactive
same,outcome,[16],inactive
same,outcome,[15],inactive
same,outcome,[19],inactive
same,outcome,[17],inactive
Oc1ccccc1Br,outcome,[13],inactive
same,outcome,[5],inactive
O=S(=O)(c1ccc(O)cc1)c1ccc(O)cc1,outcome,[14],inactive
same,AC50,[15],22.4 µM (active)
same,outcome,[5],inactive
same,outcome,[7],inactive
same,outcome,[17],inactive
O=c1[nH]c2ccccc2c(=O)o1,outcome,[13],inactive
same,outcome,[14],inactive
same,outcome,[20],inactive
same,outcome,[15],inactive
same,outcome,[5],inactive
same,outcome,[19],inactive
same,outcome,[6],inactive
same,outcome,[7],inactive
CC(Cc1ccc(OCC(=O)O)cc1)NCC(O)c1csc(C(F)(F)F)n1 (centres undefined),outcome,[1],inactive
same,outcome,[2],inactive
same,outcome,[3],inactive
same,outcome,[4],inactive
same,outcome,[15],inactive
same,outcome,[8],inactive
same,outcome,[9],inactive
same,outcome,[10],inactive
same,outcome,[11],inactive
same,outcome,[12],inactive
